18 compounds from PubChem BioAssay (NCATS) can be followed below.

“And” between values parts separate entries of the source, which are not always exact repeats. Equal values may be shown once. Unmarked numbers belong to inactive results. Results filed as inconclusive are left out. The source made the active and inactive calls. The call rests on the fitted dose curve; in most records, active means well fitted curve in the direction sought with a large enough effect; inconclusive means small, poorly fitted or top-dose-only effect, or another doubt; inactive means no such curve, though single readings can be large; an effect the other way counts as inactive or inconclusive.

Assay [1] is described as follows: Cellular Toxicity (caspase-3) Jurkat (AID 655).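 Further: cells exposed to compound for 16 h at 37 °C before reading.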 Put shortly: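 Luminescent Caspase-Glo 3/7 read-out (20 min, room temperature) after 16 h compound treatment at 37 C of 5000 Jurkat cells per well. AC50 derived by Hill-equation fitting, scaled between DMSO basal and 100 uM tamoxifen stimulation.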
The nature of assay [2]: Cellular Toxicity (caspase-3) HUV-EC-C (AID 656). The procedure, abridged:
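Luminescent Caspase-Glo 3/7 readout after 16 h, 37 °C compound exposure of HUV-EC-C endothelial cells, 1000 per well, complete medium. AC50 derived by Hill fitting, with DMSO as baseline and 100 uM tamoxifen as full activation.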

Assay [3] in a line: Cellular Toxicity (caspase-3) SHSY5Y (AID 657). Further: potency means the concentration at half of the fitted maximal effect. The procedure, abridged: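 Luminescent Caspase-Glo 3/7 read-out, 1 hr room temperature, follows 16 hours of compound treatment of SH-SY5Y cells at 37 °C. Normalization: DMSO basal, 10 uM staurosporine as 100%; AC50 values from Hill-equation concentration-response fits.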
Assay [4] can be described thus: Cellular Toxicity (caspase-3) BJ (AID 658). Further: potency means the concentration at half of the fitted maximal effect.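 On caspase-3 activation: 0% = DMSO basal and 100% = 10 µM staurosporine.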 The note with it: Potency: caspase-3 activation. The procedure, abridged: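 Caspase-Glo 3/7 luminescence, read 1 hr after reagent at room temperature, in normal BJ fibroblasts exposed 16 hours at 37 °C. AC50 values from Hill-equation concentration-response, scaled between DMSO basal and 10 uM staurosporine as 100%.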
Assay [5] in a line: Cellular Toxicity (caspase-3) Mesangial (AID 660).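 Further: combined caspase 3 and 7 activity read by Caspase-Glo luminescence; cells exposed to compound for 16 h before the caspase read.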 Further: potency means the concentration at half of the fitted maximal effect. The note with it: Potency: caspase-3 activation. The procedure, abridged:
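AC50 values come from Hill-equation fits of caspase 3/7 activation, measured as Caspase-Glo luminescence in human glomerular mesangial cells exposed to compound for 16 h at 37 °C; 100% set by 100 uM tamoxifen.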

The nature of assay [6]: Cellular Toxicity (caspase-3) SK-N-SH (AID 661). Further: potency means the concentration at half of the fitted maximal effect.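 On caspase-3 activation: 0% = DMSO basal and 100% = 10 µM staurosporine.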 Put shortly:
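Apoptosis readout in SK-N-SH neuroblastoma: Caspase-Glo 3/7 luminescence following 16 hr treatment in complete culture medium. Normalization used DMSO and 10 uM staurosporine controls.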

Assay [7] is described as follows: Cellular Toxicity (caspase-3) H-4-II-E (AID 663).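 Further: cells exposed to compound for 16 hr before readout.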 The note with it: H-4-II-E rat hepatoma, scaled: DMSO 0%, 100 µM tamoxifen 100%; at 92.2 µM (top of the series). Put shortly: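 Caspase 3/7 activation measured by luminescent aminoluciferin substrate cleavage after 16 hr compound treatment of H-4-II-E cells in complete medium. Increase normalized between DMSO (basal) and 100 uM tamoxifen (100%); Hill-equation AC50 from concentration-response.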

Assay [8] is described as follows: Cellular Toxicity (caspase-3) Hek293 (AID 664).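 Further: cells exposed to compound for 16 h at 37 °C before readout.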 The note with it: HEK293 caspase-3 activation, DMSO = 0%, 100 µM tamoxifen = 100%; at 92.2 µM (top of the series). The procedure, abridged:
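Apoptosis readout: Caspase-Glo 3/7 signal in human HEK293 cells following 16-hour compound incubation. Responses scaled between DMSO baseline and 100 uM tamoxifen.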

A short description of assay [9]: Cellular Toxicity (caspase-3) N2a (AID 665).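 Further: compound exposure lasted 16 h at 37 °C before readout.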 The procedure, abridged: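 Concentration-response qHTS: compound-induced caspase-3/7 luminescence in N2a cells (16 h, 37 °C), relative to DMSO and 10 uM staurosporine controls; AC50 obtained using the standard Hill equation.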
Assay [10] in a line: Cellular Toxicity (caspase-3) NIH 3T3 (AID 666).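 Further: caspase signal read after 16 h compound exposure.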 Further: potency means the concentration at half of the fitted maximal effect. The procedure, abridged: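 Activity: caspase-3/7 induction, NIH 3T3 cells, 16 hr treatment at 37°C, luminescent Caspase-Glo detection; AC50 via Hill equation.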

Consider `C[C@]12C=CC(=O)C=C1CC[C@@H]1[C@@H]2C(=O)C[C@@]2(C)[C@H]1CC[C@]2(O)C(=O)CO`, for which the compound was called inactive in assay [1], in assay [2] and in assay [9]. In addition, the Potency result in assay [3], in [4], in assay [5], in assay [6] and in assay [10] was “inactive” throughout. Besides, the caspase-3 activation in assay [7] is 0.264%; in assay [8] it was -0.65%.

As for `O=C(O)c1cc(=O)[nH]c(=O)[nH]1`, the compound was classed as inactive in assay [1], in assay [2] and in assay [9]. In addition, the Potency entry in [3], in assay [4], in [5], in assay [6] and in assay [10] was “inactive” throughout. Besides, the caspase-3 activation was 0.389% in assay [7] and -0.467% in [8].

Consider `NNC(=O)c1ccncc1`, for which the compound was called inactive in assay [1], in assay [2] and in [9]. Besides, the Potency result in assay [3], in assay [4], in [5], in assay [6] and in assay [10] was “inactive” throughout. In addition, the caspase-3 activation in assay [7] was 0.877%; in [8], 0.113%.

For `CC1=NN(c2ccccc2)C(=O)C1`, the outcome in [1], in assay [2] and in [9] was inactive. Besides, the Potency result in assay [3], in [4], in assay [5], in assay [6] and in assay [10] was “inactive” each time. The results for the caspase-3 activation in [7] and in assay [8] were -1.22% and 1.55%, respectively.

For the compound `Cc1noc(NS(=O)(=O)c2ccc(N)cc2)c1C`, the compound was called inactive in assay [1], in assay [2] and in assay [9]. Further, the Potency result in assay [3], in [4], in assay [5], in assay [6] and in [10] was “inactive” each time. Further, the caspase-3 activation in assay [7] is 0.00688%; in assay [8], -1.11%.

With `Cc1nnc(NS(=O)(=O)c2ccc(N)cc2)s1`, the compound was classed as inactive in assay [1], in [2] and in assay [9]. In addition, the Potency entry in assay [3], in assay [4], in assay [5], in assay [6] and in assay [10] was “inactive” throughout. Also, the caspase-3 activation in [7] is -0.129%; in [8], -0.508%.

On to `N=C(N)c1ccc(OCCCCCOc2ccc(C(=N)N)cc2)cc1`, for which the result in [1], in [2] and in assay [9] was inactive. Moreover, the Potency entry in assay [3], in assay [4], in assay [5], in assay [6] and in assay [10] was “inactive” in each case. The caspase-3 activation in assay [7] is 1.46%; in assay [8] it was 3%.

In the case of `Cc1ccnc2c1NC(=O)c1cccnc1N2C1CC1`, the compound was classed as inactive in assay [1], in assay [2] and in [9]. Also, the Potency entry in assay [3], in assay [4], in assay [5], in assay [6] and in [10] was “inactive” in each case. The caspase-3 activation was 0.892% in assay [7] and -0.521% in assay [8].

With `CN(C)c1ccc(C(=C2C=CC(=[N+](C)C)C=C2)c2ccc(N(C)C)cc2)cc1`, the Potency in assay [3] was 3.16 µM (active); in assay [4], 15.8 µM (active); in [5], 31.6 µM (active); in [6] it was 10 µM (active); in assay [10] it was 31.6 µM (active). Also, the caspase-3 activation in assay [7] was 85.6% (active).

Take `CC(=O)[C@H]1CC[C@H]2[C@@H]3CCC4=CC(=O)CC[C@]4(C)[C@H]3CC[C@]12C`: the outcome in assay [1], in [2] and in assay [9] was inactive. In addition, the Potency result in assay [3], in assay [4], in [5], in [6] and in assay [10] was “inactive” throughout. The caspase-3 activation in [7] was 12.7% and 23%; in [8] it was 154% (active).

Turning to `NC(N)=NC(N)=NCCc1ccccc1`, the outcome in [1], in assay [2] and in assay [9] was inactive. Besides, the Potency entry in assay [3], in [4], in [5], in assay [6] and in assay [10] was “inactive” in each case. The caspase-3 activation in assay [7] was 0.291%; in [8], -0.745%.

For the compound `CC(=O)Oc1ccccc1C(=O)Nc1ncc([N+](=O)[O-])s1`, the compound was classed as inactive in assay [1], in [2] and in [9]. The Potency result in assay [3], in assay [4], in assay [5] and in assay [6] was “inactive” throughout. The results for the caspase-3 activation in [7] and in assay [8] were -3.94% and -8.75%, respectively.

Consider `O=C(N[C@H](CO)[C@H](O)c1ccc([N+](=O)[O-])cc1)C(Cl)Cl`, for which the outcome in assay [1], in assay [2] and in assay [9] was inactive. The Potency entry in assay [3], in [4], in assay [5], in [6] and in [10] was “inactive” throughout. Moreover, the caspase-3 activation is 0.675% in [7] and 1.63% in assay [8].

As for `CC[C@H](C)C(=O)O[C@H]1C[C@@H](C)C=C2C=C[C@H](C)[C@H](CC[C@@H]3C[C@@H](O)CC(=O)O3)[C@H]21`, the result in [1], in [2] and in assay [9] was inactive. The Potency result in assay [3], in [4], in [5], in assay [6] and in assay [10] was “inactive” each time. The caspase-3 activation in assay [7] is 1.47%; in assay [8], -1.73%.

As for `CCc1cc(C(N)=S)ccn1`, the outcome in assay [1], in [2] and in assay [9] was inactive. Further, the Potency result in assay [3], in [4], in [5], in [6] and in assay [10] was “inactive” throughout. Also, the caspase-3 activation in assay [7] was -1.43%; in [8] it was -3.96%.

On to `Cc1cc(NS(=O)(=O)c2ccc(N)cc2)no1`, for which the result in [1], in [2] and in assay [9] was inactive. Further, the Potency result in assay [3], in assay [4], in assay [5], in assay [6] and in [10] was “inactive” in each case. Also, the values for the caspase-3 activation in assay [7] and in [8] were 0.0786% and 1.7%, respectively.

Regarding `Cc1ncc([N+](=O)[O-])n1CCO`, the call in assay [1], in assay [2] and in assay [9] was inactive. In addition, the Potency result in assay [3], in [4], in assay [5], in assay [6] and in [10] was “inactive” each time. The caspase-3 activation is 0.0502% in assay [7] and -0.402% in assay [8].

In the case of `COc1ccc2cc3[n+](cc2c1OC)CCc1cc2c(cc1-3)OCO2`, the call in [1], in [2] and in assay [9] was inactive. Also, the Potency entry in assay [3], in assay [4], in [5], in assay [6] and in [10] was “inactive” throughout. The caspase-3 activation in assay [7] is 0.864%; in assay [8], 4.12%.
